Screens: PubChem, several laboratories
Hits are enriched below; roughly 9.6% of the tested compounds scored in any of these assays.
PTEN del growth – PTEN-deleted cell growth suppression; HCT116 PTEN-null viability, CellTiter-Glo, 60 h; active compounds read low; AID 827; viability, % at 10 µM; hit rate 1.2% among 140,000;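 active = viability at or below a set limit, 4 SD under the median of all tested compounds, cut at about 3.7% in these data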;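 also: PTEN knockout HCT116 line with beta catenin targeted HCT116 as companion control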
Lmaj promast – inhibitors of Leishmania major promastigote growth | Leishmania major promastigotes, resazurin fluorescence viability | inhibition, % at 10 µM | hit rate 9% among 200,000 | AID 1063; in the data active = inhibition above about 50%;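 also: promastigotes grown with compound for 44 hours at 28 °C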
Autophagy HCS – modulators of autophagy. MEF GFP-LC3 puncta imaging; test concentration mostly 10 µM. AID 463193. hit rate 0.98% among 190,000. calls only at 10 µM (by protocol);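 active = percentage of spot-positive cells more than 3 SD above its plate mean, without a fluorescence outlier flag or 80% toxicity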;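 also: spot-positive cell cutoff set from DMSO-treated cells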
HCT116 bCat-KO – beta-catenin-lacking colon tumor cell growth suppression. HCT116 beta-catenin knockout viability, CellTiter-Glo, 60 h; active compounds read low. hit rate 1.5% among 140,000. viability, % at 10 µM;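 active = viability at or under a set limit, the compound median less 4 SD, cut at about 6% in these data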;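 also: 0% = Hyamine 1622 control at 20 µM and 100% = untreated cell control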
Insulin prom inh – TRM-6 insulin promoter activity inhibition. hit rate 0.9% among 130,000. TRM-6 cells (human fetal islet line), insulin promoter-eGFP reporter, imaging; reporter expression induced with tamoxifen. inhibition, % at 2 µM;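 active = inhibition above the mean plus 3 SD, with well images judged a real hit on visual review, cut at about 60% in these data, passing the limit was not always enough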
Insulin prom up – MIN6 insulin promoter up-regulation; MIN6 insulin promoter-GFP reporter, high-content imaging; active compounds read high; AID 1625; hit rate 0.3% among 190,000; z-score at 5 µM;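 active = z-score above 3 at 5 µM with at least 500 cells counted in the well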
Active calls of the source: *; i = inactive; u = inconclusive; x = no result shown; + = active, no number.

SMILES | PTEN del growth | Lmaj promast | Autophagy HCS | HCT116 bCat-KO | Insulin prom inh | Insulin prom up
O=[N+]([O-])c1cccc(-c2csc(N/N=C/c3cccc(O)c3)n2)c1 | x | 98* | i | x | 40 | -1.3
Cc1cc(NCCCN(C)C)n2nc(-c3cccs3)cc2n1 | 83 | 77* | i | 82 | -6 | 0.32
FC(F)(F)c1cccc(N2CCc3cn[nH]c32)c1 | 107 | 6 | i | 104 | -411 | 0.83
Cc1ccc2nc(N3CCC(C(=O)O)CC3)nc(-c3ccccc3)c2c1 | 85 | -4 | i | 96 | -9 | -0.18
Cc1ccc(NC(=O)CSc2n[nH]c(C)c2[N+](=O)[O-])cc1C | 94 | -6 | i | 94 | x | 0.32
COC(=O)C(CSCc1ccccc1)NC(=O)CSc1nc(C)cc(=O)[nH]1 (centres undefined) | x | -3 | i | x | x | 0.57
Cc1ccc(C(=O)NC(=S)NCCCN2CCOCC2)cc1 | x | 65* | i | x | x | -0.37
CC(Nc1ccc2c(c1)OCCO2)C(=O)N1c2ccccc2CC1C (centres undefined) | x | -1 | i | x | x | -0.26
COc1ccc(-n2c(COc3cccc4ccccc34)nnc2SCC(=O)NCc2ccco2)cc1 | 97 | 98* | i | 83 | -12 | 0.18
CCCn1c(C)cc(/C=C(\C#N)C(=O)OCC(=O)NC(=O)NCC)c1C | 95 | 0 | i | 89 | -6 | 0.6
CCOC(=O)C1CCN(CCC(=O)Nc2ccc(C)c(C)c2)CC1 | x | 88* | i | x | 20 | -0.43
Cc1cc(C(=O)NC(C)C)on1 | 90 | -3 | i | 87 | 64 | 0.55
O=C(NNc1cc(Br)c(O)c(Br)c1)c1ccccc1 | x | 88* | i | x | x | 1.1
C[n+]1c2n(c3ccccc31)N=C(c1ccc(-c3ccccc3)cc1)CS2 | x | 100* | i | x | x | u
c1ccc(CNc2ccc(CNc3ncn[nH]3)cc2)cc1 | 98 | 64* | i | 92 | 34 | x
NC(=O)COC(=O)CSc1cccc2cccc(Cl)c12 | x | -5 | i | x | x | -0.02
Cc1ccc(-c2cc(C(=O)N/N=C/c3c(C)nn(-c4ccccc4)c3C)[nH]n2)cc1 | 15 | 71* | i | 14 | -10 | 0.2
CCOC(=O)C1CCCN1C(=O)c1ccc(OC)c(Br)c1 (centres undefined) | x | 7 | i | x | x | 0.24
CCOC(=O)c1cccc(N2C(=O)c3ccccc3S2(=O)=O)c1 | 107 | -1 | i | 113 | -19 | 0.15
Cc1ccc(C(=O)NCCn2c(N)c(C#N)c3nc4ccccc4nc32)cc1 | 76 | 7 | i | 74 | -450 | 4.1*
CCCCCCn1c(SCCCC)nc2c1c(=O)[nH]c(=O)n2C | 83 | 13 | i | 70 | 39 | -1.1
COc1ccc(C(c2nnnn2C(C)(C)C)N2CCN(c3nc4ccccc4s3)CC2)cc1 (centres undefined) | 72 | 57* | i | 77 | -12 | -0.34
CCOC(=O)c1sc2ccccc2c1NC(=O)c1coc2ccccc2c1=O | 92 | 58* | i | 90 | -2 | -0.46
CCN(CC)CCOC(=O)c1ccc(NC(=O)C2(c3ccccc3)CCCC2)cc1 | x | 70* | i | 95 | 16 | -0.89
Cc1cc2c(C)c(C)c(=O)[nH]c2cc1N | 78 | 10 | i | 74 | -29 | -0.56
SMILES | PTEN del growth | Lmaj promast | Autophagy HCS | HCT116 bCat-KO | Insulin prom inh | Insulin prom up
C=CCn1c(=NC(=O)C2CCCCC2)sc2cc(NC(C)=O)ccc21 | 58 | 80* | i | 73 | x | 0.23
CSc1ncccc1C(=O)OCC(=O)c1cccc(Br)c1 | x | -3 | i | x | x | 0.16
COC(CNC(=O)c1ccc(N2CCC3(CC2)OCCO3)c([N+](=O)[O-])c1)OC | 99 | 60* | i | 100 | 44 | 0.54
CNC(=S)Nc1ccc(OCc2ccccc2)cc1 | x | -1 | i | x | x | 0.11
CCOc1cc(CNCCO)cc(Br)c1OCc1ccccc1Cl | 1.4* | 100* | i | 1.2* | x | -3.9
CCC(C)(C)NC(=O)C(c1ccc(OC)cc1)N(Cc1cccs1)C(=O)CCC(=O)Nc1cc(C)on1 (centres undefined) | 69 | 97* | i | 71 | i | -0.98
O=[N+]([O-])c1cn(-c2nc(-c3ccco3)cc(C(F)(F)F)n2)cn1 | 102 | 1 | i | 98 | 41 | x
O=C(C1CCCN(S(=O)(=O)Cc2ccccc2)C1)N1CCc2ccccc21 (centres undefined) | 83 | 73* | i | 81 | 11 | -0.92
CCN(CC)C(=O)N1CCN(Cc2ccc3c(c2)OCO3)CC1 | x | 2 | i | x | -8 | -0.27
O=C(CSc1ncnc2c1cnn2-c1ccc(F)cc1)NCc1ccc2c(c1)OCO2 | 94 | 63* | i | 90 | -22 | 0.08
O=C(/C=C/c1ccc(Cl)c([N+](=O)[O-])c1)Nc1ccc(N2CCCC2)c(Cl)c1 | 54 | 79* | i | 75 | -54 | -0.36
COc1cc(OC)c(NC(=O)c2ccoc2C)cc1Cl | 87 | 11 | i | 86 | 71* | 0.38
Cc1noc(/C=C/c2cccs2)c1S(=O)(=O)N1CCC(C(=O)NCCCN2CCC(C)CC2)CC1 | x | 90* | i | x | x | -0.56
CCSc1ccccc1C(=O)Nc1cc(C)on1 | 112 | 1 | i | 101 | -5 | -0.14
O=C(O)c1ccc2c(c1)C(=O)N(c1cccc(-c3nc4ccccc4s3)c1)C2=O | x | -7 | i | x | x | x
S=C(c1ccc(-c2cc(Cl)ccc2Cl)o1)N1CCOCC1 | 73 | -8 | i | 79 | x | -0.05
O=C(CN1C(=O)c2ccccc2S1(=O)=O)NC1CCCC1 | 91 | -5 | i | 87 | -400 | 0.51
CC(OC(=O)c1ccccc1Br)C(=O)Nc1nc(-c2cccc([N+](=O)[O-])c2)cs1 (centres undefined) | 96 | 2 | i | 85 | x | 0.07
Cc1ccc(S(=O)(=O)NC(=O)c2ccc(-c3ccc(-c4ccccc4)cc3)o2)c(C)c1 | 94 | -9 | i | 91 | 67* | -0.39
CCOC(=O)c1cc2c(=O)n3ccccc3nc2n(C(C)C)c1=NC(=O)c1c(-c2ccccc2Cl)noc1C | x | 88* | i | x | 40 | x
CN(C)c1ccc(N/C=C/C(=O)C(C)(C)C)cc1 | 67 | 54* | i | 66 | 61 | 1.2
Cc1cc(C(=O)CSc2nc(N)cc(=O)[nH]2)c(C)n1-c1ccc(OC(F)F)cc1 | x | 98* | i | x | x | -0.93
CCCCNC(=O)C1C2C=CC3(CN(Cc4ccccc4Cl)C(=O)C13)O2 (centres undefined) | 94 | -5 | i | 97 | -20 | 0.77
CCN1CCN(CC(=O)n2c3c(c4ccccc42)CC(C)CC3)CC1 (centres undefined) | 72 | 100* | i | 65 | 39 | -0.48
O=S(=O)(c1ccc(Cl)cc1)N(CCCN1CCOCC1)Cc1cccs1 | x | 68* | i | x | 29 | 0.33
